Compounds with a hit are over-represented: about 10% of the library has one in this group of screens.
HPGD block = HPGD (human) dehydrogenase inhibition. P15428. purified HPGD, NADH fluorescence kinetic, PGE2 substrate. Potency, µM, for inactives: at the top dose activity change, negative = inhibition, usual class: inhibitors. hit rate 4.3% among 150,000. AID 894; note: potency is the fitted concentration of half-maximal effect
Target sequence (P15428 whole entry, looked up): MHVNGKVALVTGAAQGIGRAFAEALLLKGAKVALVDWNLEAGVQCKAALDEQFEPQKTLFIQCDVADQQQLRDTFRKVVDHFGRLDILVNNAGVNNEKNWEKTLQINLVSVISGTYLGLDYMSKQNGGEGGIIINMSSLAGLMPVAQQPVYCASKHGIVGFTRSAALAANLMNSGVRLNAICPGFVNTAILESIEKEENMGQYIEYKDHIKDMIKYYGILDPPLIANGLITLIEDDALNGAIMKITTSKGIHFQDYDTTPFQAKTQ
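NADH formation kinetics: reaction with 30 uM PGE2 and 1 mM NAD+ (final), 20 nM enzyme, Tris-HCl pH 8 with Tween 20, after 15 min compound preincubation at room temperature. Fluorescence change, last versus first of five reads.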
LMNA splice mod = changes lamin A minigene splicing in HeLa cells; HeLa LMNA splicing GFP/RFP minigene ratio, 48 h; Potency, µM (doses to about 46.1 µM), for inactives: at the top dose ratio change, negative = inhibition, usual class: inhibitors; hit rate 0.01% among 200,000; AID 1487; active = well fitted inhibition curve with a large enough effect in the signal ratio, with a control signal flat, not every such curve was filed as active; inconclusive = small, poorly fitted or top-dose-only effect, or effect the other way, or a change in a side signal; the % refers to the signal ratio; note: potency is the fitted concentration of half-maximal effect
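S3 HeLa stable clones carrying a lamin A-EGFP splicing minigene plus DsRed2 were seeded at 600 cells/well in Opti-MEM with 2% FBS, pin-dosed and incubated 48 h at 37°C. Acumen cytometry (488 nm) gave the GFP/RFP total-intensity ratio.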
PNC assembly inh = blocks assembly of the perinucleolar compartment | activity change (PNC), negative = inhibition, % at 10 µM | PC3M PTB-GFP, PNC prevalence imaging, 16 h; active compounds read low | hit rate 3.1% among 140,000;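 active = readout at or below -70, meaning at least 70% loss of cells showing the perinucleolar compartment, a nuclear body marking cancer cells; inconclusive = readout between -30 and a set limit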;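 note: plate controls were DMSO wells for no effect and camptothecin positive control wells for full effect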
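PC3M cells stably expressing PTB-GFP, 750–1000 cells/well, treated 16 h at 37 °C with compound (23 nl of library stock), in duplicate. After paraformaldehyde fixation and Hoechst stain, imaged at 20x; PNC prevalence scored by image analysis.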
ALDH1A1 inh = inhibitors of human aldehyde dehydrogenase 1A1 | P00352 | Purified ALDH1A1, NADH fluorescence, propionaldehyde substrate | Potency, µM (titrated, usually from 75.3 µM), inactives show at the highest dose activity, negative = inhibition, most hits filed as inhibitors | hit rate 7.3% among 220,000 | AID 1030;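 note: potency is the fitted concentration of half-maximal effect; plate controls were no enzyme wells and a reference inhibitor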
ALOX12 inhib = 12-hLO (ALOX12) enzyme inhibition; purified 12-hLO, xylenol orange hydroperoxide absorbance; Potency, µM (top dose mostly 57.1 µM), for inactives: at the top dose activity change, negative = inhibition, actives largely listed as inhibitors; P18054; hit rate 0.12% among 150,000; active = well fitted inhibition curve with a large enough effect; inconclusive = small, poorly fitted or top-dose-only effect; note: potency is the fitted concentration of half-maximal effect; nearly all actives have a fitted effect of over 55% in size
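Hydroperoxide formation by human 12-lipoxygenase from 40 uM arachidonic acid was followed colorimetrically via ferric-xylenol orange complex, using the 573/405 nm absorbance ratio. Enzyme concentration was 150 nM, with 30 min reaction at room temperature.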
Starred values were filed as active, the others as inactive; ? = inconclusive; · = not tested or not shown; ! = not active in a repeat; [ ] = remark or other dose. Unless noted, calls come from the whole dose curve; as a rule, active = well fitted inhibition curve with a large enough effect (not every such curve was filed as active); inconclusive = small, poorly fitted or top-dose-only effect, or another doubt; inactive = no such curve, though single readings can be large or run the other way. Unless noted, % is set by controls: 0 for no effect and ±100 for the full control effect.

SMILES	HPGD block	LMNA splice mod	PNC assembly inh	ALDH1A1 inh	ALOX12 inhib
Cc1ccc(S(=O)(=O)N(C)C)cc1NC(=O)c1cc(C(C)(C)C)nn1Cc1ccccc1	·	·	·	4.5µM*	·
CCOn1c(=O)c(-c2cccc3ccccc23)[n+]([O-])c2ccccc21	·	?	·	22µM*	·
Cc1cc(-c2ccn[nH]2)c(C)s1	·	·	·	5%	·
CNC(=S)NNC(=O)c1ccccc1F	·	17%[46 µM]	·	?	·
CCN(CC)S(=O)(=O)c1cccc(C(=O)OCC(=O)Nc2ccc3c(c2)c2ccccc2n3CC)c1	-26%	?	22	22µM*	-2%
Cc1ccc2onc(CC(=O)N3CCN(c4cc(Cl)ccc4C)CC3)c2c1	·	-10%[46 µM]	·	·	·
CS(=O)(=O)N1CCC2(CCN(c3ccccc3)CC2)CC1	-3%	·	·	8%	-3%
COc1ccc(C(=O)C[n+]2cn(C(F)F)c3ccccc32)c(F)c1	·	9%[9.22 µM]	·	10µM*	·
Cc1ccc2nc(N3CCC(C(=O)N4CCN(c5cccc(C)c5C)CC4)CC3)[nH]c2c1	·	-2%[46 µM]	·	·	·
Cc1cc([N+](=O)[O-])ccc1NC(=O)c1ccco1	·	·	·	16µM*	·
Cc1ccc(N2C(=O)CS(=O)C(c3ccccc3)C2=O)cc1C (configuration not stated)	·	·	·	3.5µM*	·
CCOC(=O)c1ccc(-n2c(CN3CCC(C(N)=O)CC3)nc3ccc([N+](=O)[O-])cc3c2=O)cc1	·	-3%[46 µM]	·	8.9µM*	·
O=Cc1ccc(-c2ccc(F)cc2)o1	·	?	·	1.4µM*	·
O=C(Nc1cc(Cl)c(O)c(Cl)c1)C1CCCO1 (configuration not stated)	25µM*	2%	-2	?	-1%
Cc1ccc(S(=O)(=O)NCCC(=O)Nc2nnc(C3CC3)s2)cc1C	-9%	-16%	?	18µM*	1%
COc1ccc(-n2c(CN3CCC(C(N)=O)CC3)nc3ccc([N+](=O)[O-])cc3c2=O)c(OC)c1	·	·	·	9.5µM*	·
CCCc1c(C(=O)Nc2cc(C)on2)cnn1-c1ccccc1	·	·	·	18µM*	·
COc1ccccc1-n1c(=O)c2c3c(sc2n(C)c1=O)CN(C(C)=O)CC3	·	-26%[46 µM]	·	·	·
CCC1=Nc2cc(C(=O)NCc3ccco3)ccc2Sc2ccc(Cl)cc21	-27%	?	-100*	?	-7%
O=C(NC(=S)Nc1ccc(N2CCCCC2)cc1)c1cccs1	32µM*	?	?	22µM*	?
CCC1CCCCN1C(=S)NC(=O)c1ccc([N+](=O)[O-])cc1 (configuration not stated)	-17%	?	11	35µM*	-6%
c1ccc2c(c1)NC1(CCCC1)n1c-2nc2ccccc21	?	3%	-15	?	-8%
C=CCn1c(COc2ccc(Cl)cc2)nnc1SCC(=O)Nc1ccc(S(N)(=O)=O)cc1	-10%	10%	-114*	2%	-20%
O=C(Nc1ccc2c(c1)OCCO2)N1CCOCC1	·	·	·	-3%	·
CCCCn1nc(C(=O)Oc2ccc3c(C)cc(=O)oc3c2)c2ccccc2c1=O	?	-11%	1	?	-1%
SMILES	HPGD block	LMNA splice mod	PNC assembly inh	ALDH1A1 inh	ALOX12 inhib
COc1ccc(N2CCN(C(=O)CCNC(=O)c3ccc(C(C)(C)C)cc3)CC2)cc1	·	-10%[46 µM]	·	?	·
Fc1ccc2ncc3c(-c4ccccc4)n[nH]c3c2c1	·	6%[46 µM]	·	·	·
CC/C=C\C/C=C\C/C=C\CCCCCCCC(=O)O	-3%	?	·	10µM*!	-5%[0.00818 µM]
COc1ccc(CN2C(=O)C3C4C=CC(C4)C3C2=O)cc1 (configuration not stated)	-2%	4%	?	-1%	-1%
O=C(NCCN1CCN(c2ccccc2)CC1)c1ccc(NC(=O)C2CCCO2)cc1 (configuration not stated)	-12%	5%	?	28µM*	2%
COc1cc(C(=O)NCC(=O)N/N=C(/C)c2cccs2)cc(OC)c1OC	2%	-13%	29	11%	0%
Cc1cc2[nH]c(=O)c(=O)[nH]c2cc1S(=O)(=O)Nc1cccc(C(F)(F)F)c1	·	-10%[46 µM]	·	·	·
O=S1(=O)c2ccccc2N=NN1Cc1ccc(Cl)cc1	28µM*	-9%	8	2.4µM*	-25%
N#CC1=C(S)N(c2ccc(F)cc2)C(c2cccs2)NC1=O (configuration not stated)	-6%	-3%	23	3%	-7%
O=C(CSc1nnnn1-c1ccc(F)cc1)c1ccc(O)c(O)c1	·	?	·	22µM*	·
CC/C(=N\NC(=O)c1ccc(CN(C)S(=O)(=O)c2ccc(C)cc2)cc1)c1ccc(OC(F)F)cc1	-7%	?	54	13µM*	-1%
CCN(CC)S(=O)(=O)c1ccc(C(=O)Nc2ccc3c(c2)OCCO3)cc1	-10%	?	33	13µM*	-5%
Cc1ccc(-c2nc(N3CCOCC3)sc2C(=O)N2CCCCC2)cc1	0%	-8%	24	7.9µM*	-3%
O=S(=O)(CC(O)COc1ccccc1Cl)c1ccccc1 (configuration not stated)	-3%	-5%	-15	8%	0%
CC(=O)OC1CCC2(C)C3CC(=O)C4(C)C(CC5OC6(CCC(C)CO6)C(C)C54)C3CC[C@H]2C1 (some centres not stated)	-7%	·	·	3%	0%
O=C(NC1CCCC1)C(c1ccncc1)N(Cc1ccccc1)C(=O)c1ccc(-c2ccccc2)[nH]1 (configuration not stated)	-20%	?	?	22µM*	2%
Nn1c(Cc2cccc3ccccc23)nnc1SCc1ccccc1Cl	?	?	-8	6%	-6%
CC(C)(C)C(=O)NC(=S)NCCc1ccccc1	-9%	-6%	-3	28µM*	13µM*
Cc1ccc2nc(SCC(=O)NCC3CCCO3)c(C#N)cc2c1 (configuration not stated)	6.3µM*	-6%	16	5%	-3%
N#C/C(=C\C1=C(N2CCOCC2)C(=C\c2ccc(Cl)cc2)/CC1)C(=O)Nc1ccccc1F	-21%	-1%	?	-2%	-1%
CN1CCN(CCCCOc2ccc(F)cc2)CC1	?	4%	?	?	8%
CCOC(=O)c1c(/N=C/C2C(=O)CCCC2=O)sc2c1CCCC2	·	·	·	16µM*	·
Cc1cc(Cl)ccc1N=c1ssnc1Cl	4.5µM*	-7%	28	1.3µM*	-23%
Cc1nn(-c2ccccc2)c(N2CCCC2)c1/C=N/NC(=O)c1ccccc1O	?	?	-104*	?	-2%
COCC(=O)N1CCC2(CCCN(C(=O)Nc3cccc(C#N)c3)C2)CC1	-5%	·	·	-1%	-1%
COc1ccc(NC(=S)N(CCCN2CCC(C)CC2)Cc2cccs2)cc1	·	·	·	20µM*	·
